From PubChem BioAssay (NCATS) come the findings set out here.

SMILES strings stand for the structures. Records with an inconclusive call do not appear. A call without a number means that no potency is given here. Activity calls are given as the source filed them. Calls come from the whole dose curve; as a rule, active = well fitted cell-killing curve with a large enough effect; inconclusive = small, poorly fitted or top-dose-only effect, or effect the other way; inactive = no such curve, though single readings can be large or run the other way.
Potency is the fitted concentration of half-maximal effect.

The assay is described as follows: Quantitative High-Throughput drug screen in 47 multiple myeloma cell lines against the NCATS MIPE library collection: KMS28BM_JCRB cell viability assay (AID 1919874). Note: nearly all actives have a fitted effect of over 35% in size. Conditions: CellTiter-Glo ATP, 48 h; series mostly up to 45.8 µM. The source says: PI: Beverly A. Mock Ph.D.
Laboratory of Cancer Biology and Genetics,
Center for Cancer Research, National Cancer Institute,
National Institute of Health, Bethesda, Maryland
Drug resistance and disease progression are common in multiple myeloma (MM) patients, underscoring the need for new therapeutic combinations. […] We hypothesized that effective combinations would reduce MYC expression and enhance p16 activity. […] These preclinical data identify potentially useful drug combinations for evaluation in drug-resistant MM and reveal potential mechanisms of combined drug sensitivity.
Described herein is the primary MIPE qHTS used to cherrypick compounds. Validated compounds were then further tested for potential synergistic activiy.
[1] Peat TJ, Gaikwad SM, Dubois W, Gyabaah-Kessie N, Zhang S, Gorjifard S, Phyo Z, Andres M, Hughitt VK, Simpson RM, Miller MA, Girvin AT, Taylor A, Williams D, D'Antonio N, Zhang Y, Rajagopalan A, Flietner E, Wilson K, Zhang X, Shinn P, Klumpp-Thomas C, McKnight C, Itkin Z, Chen L, Kazandijian D, Zhang J, Michalowski AM, Simmons JK, Keats J, Thomas CJ, Mock BA. Drug combinations identified by high-throughput screening promote cell cycle transition and upregulate Smad pathways in myeloma. Cancer Lett. 2023 Aug 1;568:216284. doi: 10.1016/j.canlet.2023.216284. Epub 2023 Jun 24. PMID: 37356470; PMCID: PMC10408729.
SEQUENCE No. (e.g., 1, 2, 3, etc.); […] (e.g., Cells, Incubation, Reagent, etc.); VALUE and DESCRIPTION.
1; Cells; 5 uL; white, solid bottom 1536-well Greiner assay plate.
2; Compounds; 23 nL; Kalypsis pin tool (Wako USA) equipped with a 1536-well pin head to transfer to the assay plates.
3; Incubation; 48 hours; 37C incubation.
4; Reagent;5uL; CellTiter Glo (Promega).
5; Detector; 425V; Luminescence; Viewlux PerkinElmer.
NOTES (numbers refer to Sequence numbers above)
1. The cell-based screening methods employed in this study were like those previously published. Briefly, the corresponding myeloma cell lines were screened in 1,536-well plates with 500 cells, 5-uL per well for inhibition of cell viability (assessed by measuring ATP levels with CellTiterGlo).
2. NCATS MIPE 4.0 library of approved and investigational drugs were added using the Kalypsis pin tool. Wells treated with DMSO only for 100% viability and media only for 0% viability were used as controls.
3. The assay plates were covered and incubated for 48 hours in a 37C, 5% CO2 incubator with controlled humidity.
4. After 48 hours, CellTilter-GloTM luminescent substrate mix (Promega) reagent was added to the assay plate and plates we incubated for 5 min at room temperature.
5. Signal was measured as median relative luminescence units on a ViewLux (PerkinElmer) multiplate reader.
[1] Heske CM, Davis MI, Baumgart JT, Wilson K, Gormally MV, Chen L, Zhang X, Ceribelli M, Duveau DY, Guha R, Ferrer M, Arnaldez FI, Ji J, Tran HL, Zhang Y, Mendoza A, Helman LJ, Thomas CJ. Matrix Screen Identifies Synergistic Combination of PARP Inhibitors and Nicotinamide Phosphoribosyltransferase (NAMPT) Inhibitors in Ewing Sarcoma. Clin Cancer Res. 2017 Dec 1;23(23):7301-7311. doi: 10.1158/1078-0432.CCR-17-1121. Epub 2017 Sep 12. PMID: 28899971; PMCID: PMC6636827.
In general terms: ATP-based viability assays read luminescence as a measure of living cells.
Turning to `Cc1c(C(=O)Nc2ccc(N3C[C@@H](C)O[C@@H](C)C3)nc2)cccc1-c1ccc(OC(F)(F)F)cc1`, the Potency entry is “inactive”.
To `CCCCOCCOc1nc(-c2ccc(C(=O)O)c(F)c2)sc1C` belongs “inactive”.
To `CO[C@H]1/C=C\O[C@@]2(C)Oc3c(C)c(O)c4c(O)c(c5c(nc6cc(C)ccn65)c4c3C2=O)NC(=O)C(C)=CC=C[C@H](C)[C@H](O)[C@@H](C)[C@@H](O)[C@@H](C)[C@H](OC(C)=O)[C@H]1C` belongs “inactive”; to `CC1(C)CC(=O)c2c(C(F)(F)F)nn(-c3ccc(C(N)=O)c(NC4CCC(O)CC4)c3)c2C1` (stereo not given), 0.0372 µM (active); to `C[C@@H]1C[C@H]2[C@@H]3CCC4=CC(=O)C=C[C@]4(C)[C@@]3(F)[C@@H](O)C[C@]2(C)[C@@]1(O)C(=O)CO`, “inactive”.
Consider `CC1CNc2c(cccc2S(=O)(=O)N[C@@H](CCCN=C(N)N)C(=O)N2CC[C@@H](C)C[C@@H]2C(=O)O)C1` (stereo not given in full), for which the Potency result is “inactive”.
To `CCCCC[C@H](O)C=C[C@H]1[C@H](O)CC(=O)[C@H]1CC=CCCCC(=O)O` belongs “inactive”; to `Cc1ccccc1-n1c(Cn2nc(-c3cccc(O)c3)c3c(N)ncnc32)nc2cccc(C)c2c1=O`, 7.43 µM (active); to `O=S(=O)(NCCNCC=Cc1ccc(Br)cc1)c1cccc2cnccc12`, 16.6 µM (active).
To `O=C(C=Cc1ccc(O)cc1)c1ccc(O)cc1O` belongs 14.8 µM (active).
To `Cc1ccc2c(c1)C(=O)[C@]1(O)CCN(c3ccccc3)C1=N2` belongs 10.5 µM (active); to `O=c1[nH]c(=O)n([C@H]2C[C@@H](O)[C@@H](CO)O2)cc1I`, “inactive”; to `NS(=O)(=O)c1cc(Cl)c(Cl)c(S(N)(=O)=O)c1`, “inactive”.
Consider `CN1CCN(c2ncc(-c3cc(Cl)cc(Cl)c3Cl)c(N)n2)CC1`, for which the Potency entry was “inactive”.
As for `O=c1[nH]c(=O)n([C@H]2C[C@@H](O)[C@@H](CO)O2)cc1C(F)(F)F`, the figure is 9.35 µM (active); as for `CN1CCC(COc2cnc(-c3cccc(Cn4nc(-c5cccc(C#N)c5)ccc4=O)c3)nc2)CC1`, “inactive”; as for `NC(=O)c1ccc(N(C(N)=O)c2c(F)cccc2F)nc1-c1ccc(F)cc1F`, “inactive”.
To `C[C@H]1COC2=C1C(=O)C(=O)c1c2ccc2c1CCCC2(C)C` belongs “inactive”; to `Nc1ncnc2c1ncn2[C@@H]1O[C@H](CO)[C@@H](O)[C@@H]1O`, 0.935 µM (active).
As for `CC(C)[C@H](O)C(=O)N[C@@H](C)C(=O)N[C@@H]1C(=O)N(C)CCc2ccccc21`, the entry is “inactive”.
As to `CCN1CCN(c2ccc(Nc3cc(N(C)C(=O)Nc4c(Cl)c(OC)cc(OC)c4Cl)ncn3)cc2)CC1`, the Potency entry was “inactive”.
To `N#CC(c1ccnc(NCCc2cccnc2)n1)c1nc2ccccc2s1` (stereo not given) belongs 26.4 µM (active); to `Nc1nc(Cl)nc2c1ncn2[C@@H]1O[C@H](CO)[C@@H](O)[C@H]1F`, 0.0235 µM (active).
To `C[C@@]1(c2cc(-c3cncnc3)c(F)cc2F)CCSC(N)=N1` belongs 13.2 µM (active).
As for `C[C@H]1[C@H](O)O[C@@H]2O[C@@]3(C)CC[C@@H]4[C@H](C)CC[C@@H]1[C@@]24OO3`, the figure is 13.2 µM (active); as for `CCCCC(C=O)NC(=O)C(CC(C)C)NC(=O)OCc1ccccc1` (stereo not given), 23.5 µM (active).
In the case of `CC(=O)Nc1cccc(-n2c(=O)n(C3CC3)c(=O)c3c(Nc4ccc(I)cc4F)n(C)c(=O)c(C)c32)c1`, the Potency entry is “inactive”.
As for `N#CC(c1ccc(Cl)cc1)c1c(Cl)cc(-n2ncc(=O)[nH]c2=O)cc1Cl` (stereo not given), the entry is “inactive”; as for `C[C@]12CC[C@@H]3c4ccc(O)cc4CC[C@H]3[C@H]1[C@@H](O)[C@@H](O)[C@H]2O`, “inactive”.
As for `COc1cc2c(cc1OC)[C@@H]1Cc3ccc(OC)c(OC)c3CN1CC2`, the figure is 8.33 µM (active); as for `CCn1c(-c2nonc2N)nc2cncc(CNC3CCNCC3)c21`, 20.9 µM (active).
As for `Cc1cc2nc3c(=O)[nH]c(=O)nc-3n(CC(O)C(O)C(O)CO)c2cc1C` (stereo not given), the figure is 5.9 µM (active); as for `COc1cccc(OC)c1-c1cc(C(=O)NC2(C(=O)O)C3CC4CC(C3)CC2C4)nn1-c1ccnc2cc(Cl)ccc12` (stereo not given), “inactive”; as for `NCC1CCC(C(=O)O)CC1` (stereo not given), “inactive”.
Consider `CC1C(=O)OC2C(O)C34C5CC(C(C)(C)C)C36C(OC(=O)C6O)OC4(C(=O)O5)C12O` (stereo not given), for which the Potency result was “inactive”.
To `COc1cc2c(cc1Cc1cccc(Cl)c1F)c(=O)c(C(=O)O)cn2[C@H](CO)C(C)C` belongs 23.5 µM (active); to `CCOC(=O)[C@H](CCc1ccccc1)N[C@@H](C)C(=O)N1CCCC1C(=O)O` (stereo not given in full), “inactive”.
To `COC(=O)Nc1ccc(-c2nc(N3CCOCC3)c3cnn(C4CCN(C(=O)OC)CC4)c3n2)cc1` belongs 0.59 µM (active); to `O=C(O)C1=CC(O)C(O)[C@H](O)C1` (stereo not given in full), “inactive”; to `CS(=O)(=O)c1ccc(C2=C(c3ccccc3)C(=O)OC2)cc1`, “inactive”.
